From PubChem BioAssay AID720513 (Broad Institute, 2013)
Screen size: about 2,100 compounds; about 480 (23%) were called active. Roughly 5% stayed inconclusive and do not appear here.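 How the source made its calls: active means fitted curve reaches 40% activation at or below the top valid concentration, in every replicate test; inconclusive means replicate tests disagree on the call; inactive means the rest, including activity in the opposite direction.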 Only a sample is shown. Results with a measured potency or affinity are listed apart.

experiment: PGC1a acetylation increase, cellular AlphaLISA – cell-based, cherry-picked samples, set 6, dose response (AID 720513); details: U2OS PGC1a acetylation AlphaLISA, overnight, 0 = neutral, -100 = inhibitor control; series mostly up to 19.5 µM;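 further: cells made to overexpress flag tagged PGC1a plus GCN5 acetyltransferase by viral infection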

outcome, inactive:
CCn1nccc1C(=O)Nc1ccccc1OC
CCOc1ccccc1NC(=O)c1ccc2ccccc2c1
C[C@@H]1CN([C@H](C)CO)C(=O)c2cc(C3=CCCCC3)cnc2O[C@@H]1CN(C)Cc1ccccc1
COc1ccc(C(CC(=O)Nc2ccccn2)N2Cc3ccccc3C2=O)cc1 (stereo unspecified)
c1ccc(-c2cc(-c3ccccc3)n3ncnc3n2)cc1
CC(C)NC(=O)Nc1ccc2c(c1)C(=O)N([C@@H](C)CO)C[C@H](C)[C@@H](CN(C)C(=O)CCC(F)(F)F)OCCCC[C@@H](C)O2
C[C@H]1CN([C@@H](C)CO)S(=O)(=O)c2ccc(C#Cc3cccnc3)cc2O[C@@H]1CN(C)CC1CCOCC1
COc1cc(NC(=O)NCc2ccco2)ccc1-c1ccc(NC(=O)NCc2ccco2)cc1OC
Cc1noc(C)c1NC(=O)N[C@H]1C=C[C@H](CC(=O)NCc2ccc(Cl)c(Cl)c2)O[C@H]1CO
CN1C(=O)c2ccccc2C(C(=O)O)C1c1cccc([N+](=O)[O-])c1 (stereo unspecified)
CCOC(=O)C1(Cc2cccc(F)c2)CCN(Cc2ccc(COC)o2)CC1
CCOC(=O)C1(Cc2cccc(F)c2)CCN(Cc2c(C)nn(CC)c2C)CC1
C[C@@H]1CN([C@@H](C)CO)C(=O)Cc2cc(NC(=O)CCC(F)(F)F)ccc2O[C@H]1CN(C)S(C)(=O)=O
Cn1nnnc1Sc1ncnc2scc(-c3ccc[nH]3)c12
Cn1c(CCN2CCCCC2)nc2cc(NS(=O)(=O)c3ccccc3)ccc21
Oc1ccc2ccccc2c1CN1CCCCC1
Cn1c(O)c(C(C#N)=C2N=c3ccccc3=N2)c2ccccc21
O=C(C[C@H]1CC[C@@H]2[C@H](COC[C@@H](O)CN2S(=O)(=O)c2ccc(F)cc2)O1)NCCN1CCCCC1
O=c1oc(-c2ccccc2)cc(Cl)c1Cl
CN(C)Cc1csc(NC(=O)Nc2ccccc2-c2ccccc2)n1
Cc1noc(C)c1C(=O)Nc1nc(-c2cc(F)ccc2F)cs1
CC(C)NC(=O)NCC[C@@H]1CC[C@H](NS(=O)(=O)c2ccc(-c3ccccc3)cc2)[C@@H](CO)O1
COC(=O)c1cc(Cl)c(NS(=O)(=O)c2ccccc2)cc1OC
COc1ccccc1NC(=O)CCC(=O)Nc1ccccc1OC
CCn1c(=O)c2c(cnn2C)c2ccccc21
CCOc1ccc(Nc2ncnc3ccc([N+](=O)[O-])cc23)cc1
COc1ccc(-c2nc(C#N)c(NCc3ccco3)o2)cc1
CCCNC(=O)c1nnsc1S(=O)(=O)c1ccc(Cl)cc1
Cc1cc(C)c2c(=O)[nH]n(C3CCCCCC3)c2n1
O=C(C[C@H]1C[C@@H]2c3cc(NS(=O)(=O)c4ccc(F)cc4)ccc3O[C@@H]2[C@@H](CO)O1)N1CCc2ccccc2C1
O=C(C(Br)=Cc1ccccc1)c1ccccc1
O=C(C1CC1)N1C[C@@H]2N[C@H](C1)C2c1ccc(/C=C/c2ccccc2)cc1 (stereo partly specified)
Cc1ccc(C(=O)OCN2C(=O)c3ccccc3C2=O)o1
CCCCC1C(=O)N(c2ccccc2)N(c2ccc(O)cc2)C1=O (stereo unspecified)
O=C(Nc1nc2cc3c(cc2s1)OCCO3)c1ccncc1
C[C@@H]1CN([C@@H](C)CO)C(=O)c2cc(NS(=O)(=O)c3ccc(F)cc3)ccc2O[C@@H]1CN(C)S(=O)(=O)c1ccc(Cl)cc1
CC(C)NC(=O)Nc1ccc2c(c1)C(=O)N([C@@H](C)CO)C[C@@H](C)[C@H](CN(C)Cc1ccc(C(=O)O)cc1)OCCCC[C@H](C)O2
CCCC(=O)C1=C(O)C(C(=O)OC)C(C)(C)CC1=Nc1ccc(OC)cc1 (stereo unspecified)
NC(=O)c1sc2nc3c(c(-c4cccs4)c2c1N)CCCCC3
COc1ccc(S(=O)(=O)N[C@H]2CC[C@@H](CCNC(=O)c3ccccc3F)O[C@@H]2CO)cc1
O=C(Cc1ccccc1)N1CC[C@@H]2[C@H]1c1cc(C#Cc3ccccc3)ccc1N[C@@H]2CO
CCCOC(=O)c1ccc(-n2nnnc2SCC(=O)N2CCCCC2)cc1
CN(CC(=O)Nc1ccccc1Br)C(=O)c1cccc(S(=O)(=O)NCc2ccccc2)c1
C[C@@H]1CN([C@@H](C)CO)C(=O)c2cccc(NC(=O)Nc3ccccc3)c2O[C@H]1CN(C)S(=O)(=O)c1cccs1
COc1ccccc1NC(=O)Cn1c(C)cc(=O)c2cccc(OC)c21
COc1ccc(Cl)cc1NC(=O)NCC1CCN(C(=O)OC(C)(C)C)CC1
O=C(Nc1ccc(C(F)(F)F)cc1)N1C[C@@H]2N[C@H](C1)C2c1ccc(-c2ccccc2)cc1 (stereo partly specified)
O=C(Nc1ccc(C(F)(F)F)cc1)N1C[C@@H]2N[C@H](C1)C2c1ccc(/C=C/c2ccccc2)cc1 (stereo partly specified)
CO[C@@H]1CN(C)C(=O)c2ccc(NS(=O)(=O)CC(F)(F)F)cc2OC[C@@H](C)N(C(=O)NC(C)C)C[C@H]1C
O=C(CNC(=O)C1CCCCC1)OCC(=O)c1ccc(Cl)s1
CCOCCc1nn2c(=O)cc(CSCC(=O)Nc3cccc(C)c3C)nc2s1
CC(C)(C)NC(=O)c1ccc(Sc2ccccc2)c([N+](=O)[O-])c1
Cc1cc(=O)[nH]c(SCC(=O)c2ccc(F)c(C)c2)n1
Cc1cccc(Oc2ccccc2NC(=O)C2=COCCO2)c1
COc1cc(CN2CCC(C(=O)NCCC(C)C)CC2)ccc1OCc1ccccc1
CNc1ccc2ncc(-c3ccc(OC)c(OC)c3)n2n1
CCOc1ccc(-c2[nH]ncc2-c2ccc(OC)c(OC)c2)c(O)c1
CC(C)(C)OC(=O)NC(Cc1ccccc1)C(=O)NCCCC(=O)O (stereo unspecified)
CC(C)NC(=O)N(C)C[C@H]1OCCCC[C@@H](C)Oc2ccc(NC(=O)Nc3ccc(C(F)(F)F)cc3)cc2C(=O)N([C@H](C)CO)C[C@@H]1C
C[C@@H]1CN([C@@H](C)CO)C(=O)c2cc(C3=CCCC3)cnc2O[C@@H]1CN(C)C(=O)Nc1cccc(F)c1
C[C@@H]1CN([C@H](C)CO)C(=O)CCCn2cc(nn2)CO[C@H]1CN(C)C(=O)Nc1ccc(C(F)(F)F)cc1
C[C@@H]1CN([C@H](C)CO)C(=O)CCCn2nncc2CO[C@H]1CN(C)C(=O)Nc1cccc(F)c1
COC(=O)Cn1ccc(-c2ccc(Cl)cc2)c(C#N)c1=O
NC(=O)COC(=O)CC(NC(N)=O)c1ccc(Cl)cc1 (stereo unspecified)
C[C@@H]1CN([C@H](C)CO)C(=O)CCCn2nncc2CO[C@@H]1CN(C)S(=O)(=O)c1cn(C)cn1
Cc1ccccc1C(=O)Nc1ccc(C(=O)O)cc1NC(=O)c1ccccc1C
Cc1ccc(NC2=C([N+](=O)[O-])CS(=O)(=O)C2)cc1
O=C(COC(=O)C1CC2CCCC(C1)C2=O)Nc1ccc(F)c(Cl)c1 (stereo unspecified)
COc1ccccc1/C=C(/C(=O)OCC(=O)NCc1ccccc1)c1ccccc1
S=c1sc2c(Cl)ncnc2n1-c1ccccc1
CCCN(C)C[C@@H]1Oc2cc(C#C[C@H](C)O)ccc2S(=O)(=O)N([C@H](C)CO)C[C@@H]1C
Cc1ccc(C)c(C(=O)Cn2ncc(Cl)c(Cl)c2=O)c1
COc1ccc(C#Cc2ccc([C@@H]3[C@H](CO)N4CCCCN(C(=O)Nc5ccccc5)C[C@@H]34)cc2)cc1
C[C@@H]1CN([C@H](C)CO)S(=O)(=O)c2ccc(-c3cncnc3)cc2O[C@H]1CN(C)Cc1cccnc1
C[C@H](CO)N1C[C@H](C)[C@@H](CN(C)Cc2ccc3c(c2)OCO3)Oc2cc(-c3cccc(C(=O)N(C)C)c3)ccc2S1(=O)=O
C[C@H]1CN([C@@H](C)CO)S(=O)(=O)c2ccc(-c3ccccc3)cc2O[C@@H]1CN(C)Cc1cccc(F)c1
CCCC#Cc1ccc2c(c1)O[C@@H](CN(C)Cc1ccc3c(c1)OCO3)[C@@H](C)CN([C@H](C)CO)S2(=O)=O
COc1ccccc1-c1ccc2c(c1)O[C@@H](CN(C)Cc1ccc3c(c1)OCO3)[C@@H](C)CN([C@H](C)CO)S2(=O)=O
C[C@H]1CN([C@@H](C)CO)S(=O)(=O)c2ccc(C#CCN(C)C)cc2O[C@H]1CN(C)Cc1ccc2c(c1)OCO2
CC(C)CC#Cc1ccc2c(c1)O[C@@H](CN(C)Cc1ccc3c(c1)OCO3)[C@H](C)CN([C@H](C)CO)S2(=O)=O
COc1cccc(-c2ccc3c(c2)O[C@H](CN(C)Cc2ccncc2)[C@@H](C)CN([C@@H](C)CO)S3(=O)=O)c1
Cc1cccc(CC2CC(=O)N(C3CCCCC3)C2=O)c1 (stereo unspecified)
CCCCn1c(=O)[nH]c(=O)c2c1nc(-c1ccc(OCCC)c(OCC)c1)n2C
Oc1ccc(-c2nc(-c3ccc(O)c(O)c3)cs2)cc1
Cc1cccc(COc2ccc(/C=C3/C(=O)N(C)C(=S)N3C)cc2)c1
COc1ccc(CCN(C)C(=O)CN2C(=O)NC3(CCCc4ccccc43)C2=O)cc1OC (stereo unspecified)
C/C(=C\C(=O)N1CCc2ccccc21)C(=O)O
O=C(Nc1cccc2c1CCCC2)c1ccccc1Br
CC(C)(C)NCCC(O)c1cc(C(F)(F)F)nc2c(C(F)(F)F)cccc12 (stereo unspecified)
CCN(CC)CC#CCOC(c1ccccc1)c1ccccc1
O=[N+]([O-])c1ccc(Oc2ccc(F)cc2)c2ccncc12
